Assay [1] can be described thus: NCI Yeast Anticancer Drug Screen. Data for the rad50 strain (AID 155).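 Further: 0% = growth of vehicle-only cultures of the same strain.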 The settings on record: S. cerevisiae rad50 strain growth inhibition; at 50.0 µM; active compounds read high. Summed up: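 Compounds were tested on a yeast strain with an engineered DNA damage repair alteration; the reported value is growth inhibition normalised to vehicle treatment.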
Assay [2] is described as follows: NCI Yeast Anticancer Drug Screen. Data for the mec2-1 strain (AID 157). The settings on record: S. cerevisiae mec2-1 strain, at 50.0 µM, active compounds read high. Summed up:
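Using mec2-1 yeast: add compound, measure growth, express inhibition versus vehicle-treated cultures.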

Assay [3] is described as follows: NCI Yeast Anticancer Drug Screen. Data for the sgs1 mgt1 strain (AID 161).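 Further: 0% = growth of cultures given vehicle only.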 The settings on record: S. cerevisiae sgs1 mgt1 strain, at 50.0 µM, active compounds read high. Summed up: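 Yeast cells carrying a defined DNA-repair defect were exposed to test compounds. Growth inhibition was measured relative to vehicle-treated controls.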
The nature of assay [4]: NCI Yeast Anticancer Drug Screen. Data for the cln2 rad14 strain (AID 165).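 Further: 0% = growth equal to vehicle treated cultures.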 The settings on record: S. cerevisiae cln2 rad14 strain, at 50.0 µM, active compounds read high. Summed up:
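Yeast strain cln2 rad14, bearing defects in cell cycle control and DNA repair, serves as the test system; values reflect growth inhibition compared with vehicle.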

The nature of assay [5]: NCI Yeast Anticancer Drug Screen. Data for the bub3 strain (AID 167). The settings on record: S. cerevisiae bub3 mutant strain, at 50.0 µM, active compounds read high. Summed up:
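Growth of a checkpoint-deficient yeast mutant is measured after compound exposure. Values represent inhibition relative to vehicle.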

The nature of assay [6]: NCI Yeast Anticancer Drug Screen. Data for the mlh1 rad18 strain (AID 175). Particulars: S. cerevisiae mlh1 rad18 strain growth inhibition; at 50.0 µM; active compounds read high. Summed up:
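Steps: expose repair-defective yeast to compound; measure growth; express inhibition against vehicle-treated controls.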

The panel holds about 79,000 compounds, 15% with a hit somewhere; the sample as a whole holds those more often. Unmarked numbers belong to inactive results. Active and inactive are the calls of the source. No stated cut-off is given here; in the data, active means growth inhibition above about 70%; inactive means the rest.

Turning to `CS(=O)(=O)OC1CCCCC1OS(C)(=O)=O` (stereo unspecified), the growth inhibition in assay [1] is 3.15%; in assay [2], 8.25%; in assay [3] it was 22.2%; in assay [4] it was -1.85%; in assay [5] it was 7.55%; in assay [6], 9.15%.

With `CCCN(CCC)CCCCCCCCN`, the growth inhibition in assay [1] was 29.1%; in assay [2], -13.2%; in assay [3], -3.2%; in assay [4], 12.8%; in assay [5] it was -7.9%; in assay [6], 16.2%.

For `CC1CN=C(c2ccccn2)C(c2ccccn2)=N1` (stereo unspecified), the growth inhibition in assay [1] is 4.85%; in assay [2], 6.6%; in assay [3], 14.5%; in assay [4], -1.1%; in assay [5], 17.4%; in assay [6], 10.2%.

On to `Cc1cc2c3c(nc2c2cc[nH]c(C)c12)CCCC3`, for which the growth inhibition is 88.2% (active) in assay [1]; 92% (active) in assay [2]; 92% (active) in assay [3]; 91.7% (active) in assay [4]; 90.8% (active) in assay [5]; 91% (active) in assay [6].

Regarding `C=C(S(=O)(=O)c1ccccc1)S(=O)(=O)c1ccccc1` (tested in a mixture with another compound), the growth inhibition in assay [1] is 92.8% (active); in assay [2] it was 97.3% (active); in assay [3], 96.4% (active); in assay [4], 98% (active); in assay [5], 97.8% (active); in assay [6], 94.9% (active).

Regarding `CCN(CC)Cc1cc(N=Nc2ccc3c(c2)c2ccccc2n3CC)c2ccccc2c1O`, the growth inhibition in assay [1] was 20%; in assay [2] it was 10.9%; in assay [3], 11.2%; in assay [4], 12.6%; in assay [5], -5.5%; in assay [6], 2.25%.

Regarding `O=C(N/C(=C/c1ccc(Cl)cc1)c1nc2ccccc2c(=O)n1Nc1ccc([N+](=O)[O-])cc1[N+](=O)[O-])c1ccccc1`, the growth inhibition in assay [1] was -19%; in assay [2], -5%; in assay [3], -19.7%; in assay [4], 0.3%; in assay [5], -21.6%; in assay [6], -17.5%.

Turning to `O=C1CCSSCCC(=O)Nc2ccccc2N1`, the growth inhibition is -36.4% in assay [1]; -42.5% in assay [2]; -14.8% in assay [3]; -9.55% in assay [4]; -18.1% in assay [5]; -15.6% in assay [6].

Regarding `CC1=CC(C)(C)Nc2ccccc2N1`, the growth inhibition in assay [1] was -7.1%; in assay [2], -4.85%; in assay [3] it was -8.8%; in assay [4], 14.2%; in assay [5], -3%; in assay [6], 1.45%.

Regarding `O=C(NC/C=C/Br)NC1CCNc2ccccc21` (stereo unspecified), the growth inhibition in assay [1] was -14.2%; in assay [2], -27.4%; in assay [3] it was 22.1%; in assay [4], 28.6%; in assay [5], 20.2%; in assay [6], 23%.

With `c1ccc2c(c1)CC1C3c4ccccc4C(c4ccccc43)C1C2` (stereo unspecified), the growth inhibition in assay [1] was -12.1%; in assay [2], 3.1%; in assay [3], -8.95%; in assay [4], 8.35%; in assay [5], -16.2%; in assay [6], -25.1%.

For the compound `COc1cc(C(C)(C)C)c2oc3c(c2c1)C(=O)C(C(C)(C)C)=CC3(OC)OC`, the growth inhibition in assay [1] is 13.4%; in assay [2], -6.75%; in assay [3], -17%; in assay [4], 6.4%; in assay [5], 2.25%; in assay [6], -1.65%.

With `CC1OC(OC2C(Oc3cc(O)c4c(c3)O[C@H](c3ccc(O)cc3)CC4=O)OC(CO)C(O)C2O)C(O)C(O)C1O` (stereo partly specified), the growth inhibition was 5.65% in assay [1]; -12% in assay [2]; -5.65% in assay [3]; -3.6% in assay [4]; -0.1% in assay [5]; -46.2% in assay [6].

Regarding `O=C(CCn1[nH]c(=O)c(Cl)c(Cl)c1=O)NO`, the growth inhibition is -21.3% in assay [1]; -14.1% in assay [2]; -9.75% in assay [3]; 3.35% in assay [4]; -19.1% in assay [5]; -13.9% in assay [6].

Take `CC(=O)c1cccc(NC(=O)Nc2cccc(O)c2)c1`: the growth inhibition in assay [1] was 4.5%; in assay [2], 19.9%; in assay [3] it was -5.35%; in assay [4] it was 7%; in assay [5] it was 56.1%; in assay [6], -0.25%.

Regarding `c1ccc(-c2[nH]nc3nc4c(nc23)CCCC4)cc1`, the growth inhibition in assay [1] was 7.4%; in assay [2] it was -5.3%; in assay [3], -5.1%; in assay [4], -32.9%; in assay [5], -33%; in assay [6], 6.6%.

Regarding `C/C=C/C(=O)N(CC)CC`, the growth inhibition in assay [1] is 9%; in assay [2], -4.25%; in assay [3], 3.75%; in assay [4], 1.65%; in assay [5], -24.9%; in assay [6], 10.8%.

Regarding `C=C(c1ccccc1)N1N=NC2CCOC21` (stereo unspecified), the growth inhibition in assay [1] was -4.25%; in assay [2] it was -10%; in assay [3], 4.2%; in assay [4], -20.6%; in assay [5] it was -16.8%; in assay [6], -8.65%.

With `O=C(NCC1(c2ccc3c(c2)OCO3)OCCO1)c1ccccc1[N+](=O)[O-]`, the growth inhibition in assay [1] is 20%; in assay [2], -4.1%; in assay [3] it was -2.1%; in assay [4], -42.6%; in assay [5], -5.75%; in assay [6], 2.6%.

Consider `N#CC12CC3(CCC1CCC1(C2)OCCO1)OCCO3` (stereo unspecified), for which the growth inhibition is -13.8% in assay [1]; 2.65% in assay [2]; -3.9% in assay [3]; -6.65% in assay [4]; 4.3% in assay [5]; -1% in assay [6].

In the case of `CCCCCCCCCCCCCCCC(=O)NC(CCCCN)C(=O)NC(CCCCN)C(=O)OCC` (stereo unspecified), the growth inhibition in assay [1] is 77.9% (active); in assay [2], 97% (active); in assay [3], 68.9%; in assay [4], 94.5% (active); in assay [5], 47.4%; in assay [6] it was 65.5%.

Values taken from PubChem BioAssay (NCI).
